Experimental data as given in PubChem BioAssay AID431 (Sanford-Burnham Center for Chemical Genomics, 2006).
About 1,100 (1.7%) of roughly 63,000 compounds were called active.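 How the source made its calls: active means compounds whose percent cytotoxicity in the single-dose primary screen, scaled between solvent and toxic-drug controls, exceeds 50; inactive means the rest.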 Many of the other results were omitted from the sample, so actives are more common in it than they were. Entries with a potency or affinity are not part of this list.

Assay: viability loss of HPDE-C7K cells – cell-based, fluorescence, HTS, primary screen (AID 431);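 further: 0% = DMSO solvent wells and 100% = doxorubicin-treated wells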
Conditions: HPDE-C7K KRASV12 cells, Alamar Blue viability, 48 h; at 10 µM; stronger effect = higher value

Compound	cytotoxicity
CCCCCCCC(=O)OCC(=O)[C@@]1(O)CC[C@H]2[C@@H]3CCC4=CC(=O)CC[C@]4(C)[C@H]3[C@@H](O)C[C@@]21C	-2.2% (inactive)
Cc1ccc(CCNC(=O)c2nnn(-c3cc(C)cc(C)c3)c2N)cc1	8.1% (inactive)
Clc1ccc(Cc2noc(Cc3ccccc3)n2)cc1Cl	-5% (inactive)
CCOC(=O)C1=C(CSc2nc3c(cc2C#N)CN(C)CC3)OC(N)=C(C#N)C1c1ccccc1 (stereo not drawn)	14.3% (inactive)
O=C(Nc1c(C(=O)N2CCCCC2)cnn1-c1ccccc1)c1ccco1	-3.5% (inactive)
CCCC(=O)NCCCCNC(=O)CCC	-12.2% (inactive)
COC(=O)CSc1nc(-c2cccs2)ccc1C#N	12.6% (inactive)
COc1ccc(C(=O)CSC2=C(C#N)C3(CCCCC3)C(C#N)=C(N)N2)cc1	30.1% (inactive)
CCCC(c1nnnn1C(C)(C)CC)N(Cc1ccco1)Cc1cc2ccc(OC)cc2[nH]c1=O (stereo not drawn)	55.7% (active)
CCOC(=O)c1[nH]c2ccc(F)cc2c1NC(=O)C(C)N1CCc2cc(OC)c(OC)cc2C1 (stereo not drawn)	53.6% (active)
COc1ccc2cc(CN(CCc3ccccc3)Cc3nnnn3Cc3ccco3)c(=O)[nH]c2c1	33.5% (inactive)
CC(C)c1ccc2oc(-c3ccc(N)cc3)nc2c1	-11.3% (inactive)
Cc1ccc2c(c1)nnn2C1CCN(C(=O)c2cccs2)CC1	-4.8% (inactive)
COn1cnnc1-c1ccccc1	-14.1% (inactive)
O=C(NCc1ccco1)c1cccc2ccccc12	-9% (inactive)
CCn1c2ccccc2c2cc(/C=N/n3cnnc3)ccc21	16.2% (inactive)
COc1ccc(N2CCN(C(=O)c3ccc(-n4nc(C)cc4C)cc3)CC2)cc1	2.6% (inactive)
CCOC(=O)c1ccc(N=c2sc(C(=O)OC)cc(=O)n2C2CC2)cc1	14.1% (inactive)
O=C(Nc1cccc(-c2nnc(-c3ccccc3)o2)c1)c1ccco1	3.5% (inactive)
COc1ccc(S(=O)(=O)N(C)CC(=O)N2CCC(C)CC2)cc1Cl	9.5% (inactive)
CCCCOc1ccc(-c2c(C#N)c(N)nc(SCC(N)=O)c2C#N)cc1	105% (active)
CCOC(=O)c1c2n(c3ccc(O)cc13)CCCCC2	2.9% (inactive)
CC1(C)Cc2ccccc2-c2nnc(SCC(=O)Nc3ccc4c(c3)OCO4)n21	4.9% (inactive)
CCCS(=O)(=O)N1CCCC(C(=O)NCCc2ccc(Cl)cc2)C1 (stereo not drawn)	-3.4% (inactive)
O=C(Nc1ccc2c(c1)oc1ccccc12)c1cccnc1	53.2% (active)

Compound	cytotoxicity
CC(NC(=O)NCC1CCCO1)(C(F)(F)F)C(F)(F)F (stereo not drawn)	-11.1% (inactive)
CCOC(=O)c1c(NC(C)=O)no[n+]1[O-]	-10.4% (inactive)
Cc1cccc(OCC(O)Cn2c(NCc3cccnc3)nc3c2c(=O)[nH]c(=O)n3C)c1 (stereo not drawn)	-23.4% (inactive)
COc1ccc(CN2C(=O)NC3(CCCCCC3)C2=O)cc1F	-2.8% (inactive)
O=C(COc1cc(Cl)ccc1Cl)Nc1nnc(CC(=O)N2CCOCC2)s1	-20% (inactive)
COc1cc(C2Nc3cc(Cl)c(S(N)(=O)=O)cc3S(=O)(=O)N2)cc(OC)c1OC (stereo not drawn)	-17.3% (inactive)
CCOC(=O)c1c(NC(=O)CSc2n[nH]c(N)n2)sc(CC)c1C	0% (inactive)
Cc1ccc(C)c(N2CCN(C(=O)c3ccc(CS(=O)(=O)c4ccccc4C)o3)CC2)c1	52.8% (active)
COc1cccc(-c2nc(-c3ccc(NC(=O)c4cccnc4)cc3)no2)c1	44.3% (inactive)
Fc1ccccc1CSc1nc2ncccc2[nH]1	-2.9% (inactive)
CCCCN(CCCC)S(=O)(=O)c1ccc(C(=O)Nc2nnc(CSC)o2)cc1	70.1% (active)
Cc1cc(NCCN2CCOCC2)n2c(nc3ccccc32)c1C#N	11.6% (inactive)
FC(F)(F)c1cccc(N2CCN(Cc3cccnc3)CC2)c1	21.8% (inactive)
COc1cc(NC(=O)Nc2ccccc2)c(OC)cc1NC(=O)CN1CCCCC1	-3.3% (inactive)
c1ccc(CNc2ncnc3c2cnn3-c2ccccc2)cc1	36% (inactive)
Cc1nc(-c2ccccc2)cc(=O)[nH]1	6.9% (inactive)
Cn1c(SCC(=O)c2ccc3c(c2)OCO3)nnc1-c1ccccn1	3.1% (inactive)
CN(CC(=O)Nc1ccc(C#N)cc1)Cc1ccc(Cl)cc1	2.8% (inactive)
Cc1noc(C)c1S(=O)(=O)N(CC(=O)Nc1ccc2c(c1)OCO2)c1ccc(C(C)C)cc1	-3.1% (inactive)
O=C(c1ccc(Br)o1)N1CCN(Cc2ccc3c(c2)OCO3)CC1	-4.9% (inactive)
COc1cc2c(cc1OC)CN(C(=O)CSc1nnc3scc(-c4ccccc4)n13)CC2	1.3% (inactive)
C/C=C(/C(=C/C)c1ccc(O)cc1)c1ccc(O)cc1	111% (active)
COc1ccc(C(=O)NCC(=O)n2nc(C)cc2C)cc1OC	13.4% (inactive)
Cc1cc(-c2nn3c(-c4ccccc4)nnc3s2)c2ccccc2n1	-2.8% (inactive)
COc1cc(C(=O)Nc2nc3ccccc3[nH]2)cc(OC)c1OC	-19.5% (inactive)

Compound	cytotoxicity
CCOC(=O)c1ccccc1NC(=O)Cn1c(-c2nonc2N)nc2ccccc21	58.5% (active)
CCC(c1nnnn1Cc1ccco1)N(CCc1ccccc1)Cc1cc2cc(C)ccc2[nH]c1=O (stereo not drawn)	36% (inactive)
COc1cccc(N2CCN(CC(=O)c3c[nH]c4ccc(OC)cc34)CC2C)c1 (stereo not drawn)	17.4% (inactive)
Cc1ccccc1NC(=O)N1C2CCCC1CC(NC(=O)C1CC1)C2 (stereo not drawn)	54.6% (active)
O=C(Oc1ccc2c(c1)OCO2)c1ccncc1	12.7% (inactive)
CCC(C)[C@H](NC(=O)NCc1cccs1)C(=O)OC (stereo partly drawn)	7.9% (inactive)
CCOC(=O)CSc1nc2ccccc2c(=O)n1Cc1ccco1	-3% (inactive)
O=C(NCc1ccco1)N1c2ccccc2Sc2ccccc21	7.5% (inactive)
O=C(Nc1ccc2c(c1)OCO2)c1ccc(Br)c(S(=O)(=O)N2CCCC2)c1	14.5% (inactive)
O=C(Nc1ccc(N2CCOCC2)cc1)c1ccc2nc(-c3ccco3)c(-c3ccco3)nc2c1	-26.4% (inactive)
N#Cc1c(/N=C/c2ccco2)oc(-c2ccccc2)c1-c1ccccc1	78.7% (active)
COc1cc(C(=O)N2CCN(c3cc(Cl)ccc3Cl)CC2)cc(OC)c1OC	65.3% (active)
CC1(C)CC(=O)C2=C(C1)Oc1ncn(CCCn3ccnc3)c(=N)c1C2c1ccccc1 (stereo not drawn)	9.8% (inactive)
Cc1cccc(Nc2nc(-c3ccccn3)cs2)n1	10.2% (inactive)
CCC(=O)Nc1ccc(NC(=O)c2ccco2)cc1	-4% (inactive)
Cc1nc(SCC(=O)NCc2ccco2)c2c3c(sc2n1)CCCC3	2.5% (inactive)
Cc1ccc(CNC(=O)C2C3C=CC(C3)C2C(=O)O)cc1 (stereo not drawn)	1.9% (inactive)
CC(=O)OC[C@H]1O[C@@H](n2ncc(=O)[nH]c2=O)[C@H](OC(C)=O)[C@@H]1OC(C)=O	54.7% (active)
CN1CCN(Cc2ccc(OCc3ccccc3)cc2)CC1	33.9% (inactive)
Cc1ccc(-c2noc(CN(C(=O)CCN3C(=O)c4ccccc4C3=O)C(C)C)n2)cc1	-8.2% (inactive)
O=C(CCC1CCCC1)c1c(O)c2ccccc2oc1=O	18% (inactive)
COc1ccccc1NC(=O)N(CCN(C)C)Cc1cc2cc(C)ccc2[nH]c1=O	19.6% (inactive)
CCC(=O)O[C@@H]1CC(=O)O[C@H](C)CC=CC=C[C@@H](O)[C@H](C)C[C@H](CC=O)[C@H](O[C@H]2O[C@H](C)[C@@H](O[C@H]3C[C@@](C)(O)[C@@H](OC(=O)CC)[C@H](C)O3)[C@H](N(C)C)[C@H]2O)[C@H]1OC	-0.4% (inactive)
O=C(Cn1nnc(-c2ccccc2F)n1)Nc1ccc(S(=O)(=O)NC2CCCC2)cc1	-26.3% (inactive)
CC(=O)C1=C(C)NC(C)=C(C(C)=O)C1c1ccc(-c2ccccc2Cl)o1	-13% (inactive)

Compound	cytotoxicity
C=CCn1c(SCc2csc(C)n2)nc2scc(-c3ccc(C)o3)c2c1=O	80.2% (active)
CS(=O)(=O)N1CCN(c2nc(-c3ccccc3)cs2)CC1	11.2% (inactive)
Cc1sc2ncnc(SCC(=O)N3CCCC3)c2c1C	-13.4% (inactive)
O=C(O)CCC(=O)Nc1nnc(C(F)(F)F)s1	-6.4% (inactive)
CCOCCCNS(=O)(=O)c1ccc2c(c1)OCCO2	11.2% (inactive)
Cc1ccc(S(=O)(=O)/C(C#N)=C/c2c(N3CCN(C)CC3)nc3ccccn3c2=O)cc1	-0.5% (inactive)
O=C(CSc1nc2ccccc2o1)Nc1ccccc1	-14.6% (inactive)
O=C(OC1CCCCC1)c1ccc(NC(=O)c2ccco2)cc1	74.9% (active)
Cn1cc(Cl)c(C(=O)Nc2cccc(Cl)c2Cl)n1	-18.7% (inactive)
CCOC(=O)N1CCC(=C2c3ccc(Cl)cc3CCc3cccnc32)CC1	90.6% (active)
COC(=O)c1cc(NC(=O)c2nccnc2C(=O)O)cc(C(=O)OC)c1	-2.1% (inactive)
O=C(Nc1cnn(Cc2ccc(Cl)cc2)c1)c1cnccn1	-2.7% (inactive)
CC1CCCCN1C(=O)CSc1nc(C2CC2)nc2c1cnn2-c1ccccc1 (stereo not drawn)	1.1% (inactive)
COC(=O)c1[nH]c2c(c1C)C(=O)CC(c1cccs1)C2 (stereo not drawn)	75.6% (active)
CCCCCC1CC(CC(=O)O)C(=O)O1 (stereo not drawn)	-13.6% (inactive)
CCc1nnc(NC(=O)CSc2nc3c(cc2C#N)CCCC3)s1	8.4% (inactive)
Nc1c(C(=O)NC2CCCCC2)c2nc3ccccc3nc2n1/N=C/c1ccco1	4.7% (inactive)
CCCCn1c(SCC(=O)Nc2nc(C)cs2)nnc1-c1cccnc1	2.9% (inactive)
CCc1nc(SCC(=O)c2ccc(C)c(C)c2)n[nH]1	-2.5% (inactive)
O=S(=O)(c1ccc(C2CCCCC2)cc1)N1CCN(c2ncccn2)CC1	0.7% (inactive)
CCCc1[nH]nc2c1C(c1ccncc1)C(C#N)=C(N)O2 (stereo not drawn)	-1.2% (inactive)
COc1ccc(Nc2nc(OC)nc(N3CCN(c4ccc(OC)cc4)CC3)n2)cc1	8.4% (inactive)
Cc1ccc(C(=O)NCCNC(=O)CN2CCCC2)cc1	-4.9% (inactive)
